# 14-3-3 Bad PPI = disrupts binding of bovine 14-3-3 zeta to phospho-Bad peptide. P63103. TR-FRET 14-3-3zeta/Dy647-pBad peptide displacement, 1 h. inhibition, % at 21.7 µM. 220,000 tested, 0.71% active;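 active = inhibition above about 70%, limit read from the data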;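 note: 0% = full 14-3-3 plus peptide FRET controls and 100% = background without 14-3-3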
# Target sequence (P63103 whole entry, looked up): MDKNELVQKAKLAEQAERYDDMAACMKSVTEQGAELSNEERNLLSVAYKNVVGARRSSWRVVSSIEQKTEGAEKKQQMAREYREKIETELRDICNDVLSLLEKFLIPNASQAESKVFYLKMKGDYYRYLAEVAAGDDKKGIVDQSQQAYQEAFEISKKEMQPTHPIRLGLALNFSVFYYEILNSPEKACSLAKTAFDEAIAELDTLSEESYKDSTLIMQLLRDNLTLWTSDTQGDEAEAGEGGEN
# Hck Nef HTS = human Hck-Nef kinase inhibition | inhibition, % at 20 µM | AID 463187 | Recombinant Hck-YEEI plus Nef, Z-Lyte FRET kinase assay | P08631 | 220,000 tested, 0.68% active;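 active = Hck-Nef kinase inhibition above about 50%, limit read from the data; inactive = inhibition below that limit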;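 note: 0% = DMSO with Hck plus Nef and 100% = Hck alone without Nef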
# Mcl1-Noxa inh = Mcl-1/Noxa interaction inhibition | TR-FRET Mcl-1/Noxa peptide binding, 2 h | inhibition, % at 21.7 µM | 220,000 tested, 1.5% active | AID 1022;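 active = compounds that cut the protein-peptide binding signal by more than 50% relative to plate controls in a single-dose test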;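 note: His-tagged Mcl-1 with rhodamine Noxa BH3 peptide and terbium anti-His antibody; 0% = Mcl-1 plus Noxa peptide wells and 100% = peptide-only wells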
# Target sequence (Q07820 whole entry, looked up): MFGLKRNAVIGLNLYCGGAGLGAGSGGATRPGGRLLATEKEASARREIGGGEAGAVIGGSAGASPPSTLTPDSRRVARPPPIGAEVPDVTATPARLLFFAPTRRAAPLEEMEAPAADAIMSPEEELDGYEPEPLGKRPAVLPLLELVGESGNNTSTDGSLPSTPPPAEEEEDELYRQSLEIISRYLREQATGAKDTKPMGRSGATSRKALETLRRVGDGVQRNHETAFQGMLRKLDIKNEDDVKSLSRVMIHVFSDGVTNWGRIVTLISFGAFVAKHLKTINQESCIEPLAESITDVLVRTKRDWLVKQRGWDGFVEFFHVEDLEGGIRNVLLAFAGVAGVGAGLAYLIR
# Bim-Mcl-1 = human Bim-Mcl-1 interaction inhibition. Q07820. Bead-based flow cytometry, Bim peptide-Mcl-1 binding. inhibition, % at 10 µM. 190,000 tested, 0.1% active. AID 1009; in the data active = inhibition above about 40%;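 note: 0% = no compound tracer wells and 100% = peptide blocker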
# Pf gametocyte = P. falciparum stage V gametocyte viability inhibition | AID 743093 | P. falciparum stage V gametocytes, ATP luminescence, 24 h | 150,000 tested, 0.065% active | inhibition, % at 10.9 µM;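 active = inhibition above the mean plus 3 SD of compounds within the control limits, set per campaign, cut at about 38% in these data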;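 note: 0% = DMSO wells and 100% = medium only without gametocytes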
# Mcl1 Bid PPI = Mcl-1/Bid interaction inhibition; Q07820; TR-FRET Mcl-1/Bid-Dy647 peptide binding, 1536-well; inhibition, % at 21.7 µM; 220,000 tested, 0.97% active; AID 1021;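 active = compounds that cut the binding signal by more than half at the single screening dose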;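 note: His-tagged Mcl-1 with europium anti-His antibody binding Bid BH3 peptide; 0% = Mcl-1 plus peptide wells and 100% = peptide-only wells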
# * hit, by the source's call; nt = no result shown. An excerpt weighted towards active compounds, which were near 2.9% of everything screened.
SMILES,14-3-3 Bad PPI,Hck Nef HTS,Mcl1-Noxa inh,Bim-Mcl-1,Pf gametocyte,Mcl1 Bid PPI
CCCCn1c(SCC(=O)NC(=O)NCc2ccco2)nc2cc(S(N)(=O)=O)ccc21,8.1,3.8,62.8*,-2.0,nt,-2.2
CC(=O)NCCOC(=O)Nc1ccncc1,-0.2,6.3,0.7,1.0,nt,-8.2
O=C(c1cnn2c(C(F)(F)F)cc(-c3ccco3)nc12)N1CCCCCC1,10.5,1.3,8.5,-4.0,-13.3,-4.6
CN(C)CCNC(=O)/C(=C/c1ccc(-c2cccc(Cl)c2)o1)NC(=O)c1ccccc1,0.7,10.5,6.1,-5.0,nt,-1.2
Cc1ccc2nc(-c3ccc(SCC(=O)Nc4nc(C)cs4)nc3)[nH]c2c1,-4.4,5.7,20.8,-5.0,-17.2,-22.8
Cn1c(=O)oc2cc(S(=O)(=O)N3CCCC(C(=O)NCc4ccc5c(c4)OCO5)C3)ccc21 (centres undefined),-6.7,0.7,20.9,0.0,nt,52.6*
COc1cc(/C=C2/SC(=S)NC2=O)ccc1OS(=O)(=O)c1ccc(C)cc1,20.9,49.5,97.6*,-10.0,nt,81.5*
COc1ccc(-c2nn3cnnc3s2)cc1OC,-9.6,3.6,-6.4,1.0,9.9,52.9*
COc1ccccc1NC(=O)CSCC(N)=O,3.7,-19.9,-15.2,-4.0,-9.8,5.5
O=[N+]([O-])c1ccc(Cl)c(-c2ccc(/C=N/c3c(-c4ccco4)nc4ccccn34)o2)c1,45.8,18.4,40.6,2.0,16.6,55.4*
CC(C)(C)n1nnnc1C(c1ccccc1)N1CCc2ccccc2C1 (centres undefined),-3.6,1.0,-3.9,-2.0,nt,-19.9
Cn1cccc2[nH]c(=O)nc1-2,9.3,2.2,6.7,nt,1.4,-23.8
COCc1cc(CN2CCCC(CNC(=O)c3ccc(F)cc3)C2)ccc1OC (centres undefined),-7.5,0.7,-2.5,40.0*,-1.2,-29.0
CCN(c1ccccc1)S(=O)(=O)c1ccc(C(=O)Nc2nnc(C3CC3)o2)cc1,-19.9,23.1,-58.3,-2.0,nt,-42.6
CCN(CC)CCOc1nc(C)nc2c1oc1ccccc12,69.0,1.1,19.5,0.0,nt,31.9
CCN(CC)C(=O)COC(=O)c1cc(-c2ccco2)nc2ccccc12,23.8,46.2,89.8*,3.0,-31.7,-40.4
Cc1ccc2oc(C(F)(F)C(F)F)cc(=O)c2c1,33.8,15.7,-12.8,nt,12.4,87.6*
CC(=O)N1CCN(c2ccc(NCc3ccc(C)cc3)cc2)CC1,-5.1,2.4,52.9*,0.0,22.0,-10.9
Cn1c(C(=O)NC2CC2)cc(=O)n(C)c1=O,-11.2,19.4,1.4,-1.0,9.8,4.7
Cc1ccc(C23CC4CC(CC(C(=O)N5CCOCC5)(C4)C2)C3)cc1,-3.8,-2.1,21.7,-3.0,-25.0,57.5*
O=C(NCCN1C(=O)S/C(=C\c2ccc(Cl)c(Cl)c2)C1=O)c1cnccn1,-13.4,8.2,58.0*,2.0,2.8,-23.1
Cc1cc(C)cc(C(=O)N2CCN(Cc3ccc4c(c3)OCO4)CC2)c1,nt,nt,nt,nt,3.5,nt
CCN(c1ccccc1)S(=O)(=O)c1cc(C(=O)Oc2ccc3c(C)cc(=O)oc3c2)ccc1C,1.9,55.7*,22.1,0.0,-41.2,-8.7
C=CCn1c(=NC(=O)c2ccc(S(=O)(=O)N3CCCc4ccccc43)cc2)sc2cc(S(N)(=O)=O)ccc21,-2.0,6.7,54.5*,-4.0,-9.5,-1.1
Cc1ccc(C(C)C)c(OCC(O)CN2CCN(CCO)CC2)c1 (centres undefined),49.6,7.9,32.3,1.0,nt,53.0*
SMILES,14-3-3 Bad PPI,Hck Nef HTS,Mcl1-Noxa inh,Bim-Mcl-1,Pf gametocyte,Mcl1 Bid PPI
COc1ccccc1NC1=NCC(=O)N1Cc1ccccc1,28.4,-0.9,29.4,0.0,nt,-3.9
N#C/C(=N\Nc1ccc(S(=O)(=O)N2CCc3ccccc32)cc1)C(N)=S,-14.0,13.8,59.7*,2.0,-4.5,-7.2
COc1cccc(/C=N/NC(=O)c2ccc3nc[nH]c3c2)c1O,-9.3,-11.0,47.8,nt,-3.3,-85.0
O=C(CNC(=O)c1ccccc1F)N/N=C/c1cc(Br)ccc1OC(=O)/C=C/c1ccco1,-14.9,-0.6,13.7,-5.0,13.7,-28.0
O=C(NC(=S)Nc1ccc2oc(-c3ccncc3)nc2c1)c1ccccc1F,73.3*,14.8,11.9,-8.0,nt,23.6
O=C(CCC(=O)Nc1ccccc1Cl)N/N=C/c1ccccc1,-1.9,2.7,-8.6,-1.0,-15.0,-12.3
Cn1c(SCC(=O)Nc2ccc3nc(SCC(=O)N4CCCC4)sc3c2)nnc1-c1ccc(N)cc1,-2.4,12.6,99.6*,0.0,nt,24.2
CCN(CC)CCCN1C=C2C(=O)C(C)(OC(=O)C3CCCC3)C(=O)C=C2C=C1c1ccsc1 (centres undefined),-2.7,31.1,27.2,nt,0.1,-69.1
Cc1cccc(C)c1NC(=O)COC(=O)c1cccnc1,0.5,13.6,55.8*,-1.0,19.2,-18.4
O=C(O)c1cnn2c(C(F)(F)F)cc(-c3ccco3)nc12,55.1,-8.9,38.7,1.0,-8.4,78.7*
Cc1ccc(N(CN2CCCC2=O)C(=O)c2ccccc2)cc1,0.3,-23.9,-6.1,0.0,-19.9,-4.5
C=CCN=C1SC(C)C(=O)N1S(=O)(=O)c1ccccc1 (centres undefined),6.7,1.2,22.9,2.0,nt,-5.9
CCCN(CCC)S(=O)(=O)c1ccc(C(=O)Nc2nc3c(s2)CCc2ccccc2-3)cc1,3.4,3.4,3.7,-10.0,nt,-51.6
COc1ccc2nc(-c3ccccc3)[nH]c2c1,14.1,7.0,17.4,0.0,6.3,4.5
CCOC(=O)C1=C(C)n2c(s/c(=C3\C(=O)Nc4ccccc43)c2=O)=NC1c1ccc(OC)cc1 (centres undefined),2.0,-0.4,37.8,-7.0,3.5,4.7
O=C(NC(=S)Nc1cnc2ccccc2c1)c1ccccc1,-0.3,139.3*,20.8,-2.0,0.1,-12.9
Cc1ccc(/C(O)=C/C(=O)C(=O)NNC(=O)C(O)(c2ccccc2)c2ccccc2)cc1,11.9,7.0,-52.6,-1.0,nt,-6.2
C/C=C(\C)CN1CCN(c2cccc(C)c2C)CC1,36.6,0.7,-1.0,0.0,nt,5.2
CCCCCCCCCCCCCCCC(O)C(N)CO (centres undefined),12.1,-25.2,25.6,0.0,nt,66.3*
CC(=O)Nc1cccc(-n2nnc(SCC(=O)N(C)c3ccccc3)n2)c1,-16.4,10.7,3.3,nt,20.6,-2.8
c1ccc2c(c1)oc1c(N3CCOCC3)ncnc12,80.9*,1.4,31.3,-1.0,0.4,28.2
CN(C)c1ccnc(-n2cccc2/C=N/OCc2cccc(F)c2)c1C#N,79.8*,-0.1,-18.3,1.0,2.3,-17.8

# Assay outcomes from PubChem.
